Results published in PubChem BioAssay.
For part of these data: Measured potencies and affinities stand elsewhere. Activity calls are given as the source filed them.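 How the source made its calls, unless noted: active means calcium signal ratio cut to more than 3 SD under the fully stimulated control mean yet still positive, in both repeats and the primary screen; inactive means the rest.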

Columns and labels:
[1] = test system: TRPC4 beta (transient receptor potential cation channel C4), mouse; assay: activators of mouse TRPC4 channel, confirmation, cell-based, Fluo4 calcium, HEK293 TRPC4beta/mu-opioid, duplicates, 10 µM (AID 2426;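 active means fluorescence ratio normalized to control raised more than 50% in primary screen plus both repeat runs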;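 on activation: percent rise of integrated ratio over buffer wells lacking compound which define 0%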); conditions: Fluo4 calcium fluorescence, at 10 µM; hits give high values
[2] = test system: transient receptor potential cation channel C4 beta (TRPC4), mouse; assay: activators of mouse TRPC4 channel, confirmation, cell-based, second round, Fluo4, HEK293 TRPC4beta/mu-opioid, 1 µM (AID 2461;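 active means primary screen active and over 50% activation in each of two duplicate runs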;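 on activation: 0% = wells without test compound as baseline of integrated fluorescence ratio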); conditions: Fluo4 calcium fluorescence, at 1 µM; hits give high values
[3] = test system: TRPC4 (transient receptor potential cation channel C4 beta), mouse; assay: positive allosteric modulators of mouse TRPC4, confirmation, cell-based, second round, Fluo-4, HEK293 TRPC4beta/mu-opioid, 1 µM (AID 2554;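 active means primary screen hit whose fluorescence ratio, in both repeats, exceeds the weak agonist control mean by 3 SD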); conditions: DAMGO EC20, Fluo-4 calcium flux, at 1 µM; hits give high values
[4] = test system: TRPC4 beta (transient receptor potential cation channel C4), mouse; assay: positive allosteric modulators of mouse TRPC4, confirmation, cell-based, Fluo-4, HEK293 TRPC4beta/mu-opioid (AID 2555;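 active means primary screen hit whose calcium fluorescence ratio, in both repeats, exceeds the weak agonist control mean by 3 SD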); conditions: DAMGO EC20, Fluo-4 calcium flux, at 10 µM; hits give high values
[5] = molecular target: Short transient receptor potential channel 4 (Mus musculus) (UniProt Q9QUQ5); assay: inhibitors of mouse TRPC4 channel, confirmation, cell-based, Fluo4, HEK293 TRPC4beta/mu-opioid (AID 2636;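 active means calcium signal cut by more than 3 SD below the full-agonist control yet still positive, in both repeats and the earlier primary screen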); conditions: DAMGO, Fluo4 calcium flux, at 10 µM; hits give high values
Sequence of Short transient receptor potential channel 4 (Mus musculus) (Q9QUQ5 whole entry, looked up): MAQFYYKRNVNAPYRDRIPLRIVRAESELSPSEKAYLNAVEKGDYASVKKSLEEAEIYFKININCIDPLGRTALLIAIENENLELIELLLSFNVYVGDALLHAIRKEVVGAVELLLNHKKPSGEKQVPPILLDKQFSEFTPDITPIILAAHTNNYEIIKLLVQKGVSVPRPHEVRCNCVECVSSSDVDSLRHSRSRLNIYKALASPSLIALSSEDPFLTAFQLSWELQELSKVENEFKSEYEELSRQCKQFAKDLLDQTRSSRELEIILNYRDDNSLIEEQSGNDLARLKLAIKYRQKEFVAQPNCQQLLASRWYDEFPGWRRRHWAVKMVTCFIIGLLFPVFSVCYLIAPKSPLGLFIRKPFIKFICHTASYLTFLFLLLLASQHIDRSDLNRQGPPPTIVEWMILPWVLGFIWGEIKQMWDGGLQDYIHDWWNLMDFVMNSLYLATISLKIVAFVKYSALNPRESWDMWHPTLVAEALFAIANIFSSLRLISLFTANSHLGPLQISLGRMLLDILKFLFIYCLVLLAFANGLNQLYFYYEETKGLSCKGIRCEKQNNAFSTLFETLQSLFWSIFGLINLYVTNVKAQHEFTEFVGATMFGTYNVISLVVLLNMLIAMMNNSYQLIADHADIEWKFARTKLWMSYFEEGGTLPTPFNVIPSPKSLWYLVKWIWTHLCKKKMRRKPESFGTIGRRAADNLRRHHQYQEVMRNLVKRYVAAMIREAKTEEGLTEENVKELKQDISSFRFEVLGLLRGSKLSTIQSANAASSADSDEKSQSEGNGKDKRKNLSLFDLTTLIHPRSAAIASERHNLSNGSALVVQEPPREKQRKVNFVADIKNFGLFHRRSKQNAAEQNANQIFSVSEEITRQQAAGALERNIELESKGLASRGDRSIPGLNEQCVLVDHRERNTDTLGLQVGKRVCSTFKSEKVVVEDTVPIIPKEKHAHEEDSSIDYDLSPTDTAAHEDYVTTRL

[6] = molecular target: Short transient receptor potential channel 4 (Mus musculus) (UniProt Q9QUQ5); assay: inhibitors of mouse TRPC4 channel, confirmation, cell-based, second round, Fluo4, HEK293 TRPC4beta/mu-opioid, 1 µM (AID 2637); conditions: Fluo4 calcium flux, DAMGO, at 1 µM; hits give high values
[7] = molecular target: Short transient receptor potential channel 4 (Mus musculus) (UniProt Q9QUQ5); assay: TRPC4 positive allosteric modulators, dose response, cell-based, HEK293 TRPC4/mu-opioid, Fluo-4 calcium, EC20 DAMGO (AID 434941;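 active means earlier screen potentiator hit that boosts the TRPC4 ion channel at some dose, with a dose response; inactive means no potentiation, no dose response, or not a prior hit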;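 further: calcium entry triggered by an EC20 dose of DAMGO at the co-expressed mu-opioid receptor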)
[8] = molecular target: Short transient receptor potential channel 4 (Mus musculus) (UniProt Q9QUQ5); assay: mouse TRPC4 channel inhibitors, dose response, cell-based, HEK293 TRPC4/mu-opioid, Fluo-4 calcium (AID 434942;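 active means primary screen inhibitor hit that blocks the TRPC4 channel at some tested dose, yielding a dose curve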)
[9] = molecular target: Short transient receptor potential channel 6 (Mus musculus) (UniProt Q61143); assay: inhibition of mouse TRPC6 channel, confirmation, selectivity assay for TRPC4 inhibitor project, cell-based, HEK293, membrane potential dye, duplicate (AID 434948;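 active means active in primary screen and both duplicates, each dropping signal beyond three positive-control SD with fluorescence still positive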); conditions: HEK293 TRPC6, membrane potential dye fluorescence, at 10 µM, stimulated with maximal-effect acetylcholine; hits give high values
Sequence of Short transient receptor potential channel 6 (Mus musculus) (Q61143 whole entry, looked up): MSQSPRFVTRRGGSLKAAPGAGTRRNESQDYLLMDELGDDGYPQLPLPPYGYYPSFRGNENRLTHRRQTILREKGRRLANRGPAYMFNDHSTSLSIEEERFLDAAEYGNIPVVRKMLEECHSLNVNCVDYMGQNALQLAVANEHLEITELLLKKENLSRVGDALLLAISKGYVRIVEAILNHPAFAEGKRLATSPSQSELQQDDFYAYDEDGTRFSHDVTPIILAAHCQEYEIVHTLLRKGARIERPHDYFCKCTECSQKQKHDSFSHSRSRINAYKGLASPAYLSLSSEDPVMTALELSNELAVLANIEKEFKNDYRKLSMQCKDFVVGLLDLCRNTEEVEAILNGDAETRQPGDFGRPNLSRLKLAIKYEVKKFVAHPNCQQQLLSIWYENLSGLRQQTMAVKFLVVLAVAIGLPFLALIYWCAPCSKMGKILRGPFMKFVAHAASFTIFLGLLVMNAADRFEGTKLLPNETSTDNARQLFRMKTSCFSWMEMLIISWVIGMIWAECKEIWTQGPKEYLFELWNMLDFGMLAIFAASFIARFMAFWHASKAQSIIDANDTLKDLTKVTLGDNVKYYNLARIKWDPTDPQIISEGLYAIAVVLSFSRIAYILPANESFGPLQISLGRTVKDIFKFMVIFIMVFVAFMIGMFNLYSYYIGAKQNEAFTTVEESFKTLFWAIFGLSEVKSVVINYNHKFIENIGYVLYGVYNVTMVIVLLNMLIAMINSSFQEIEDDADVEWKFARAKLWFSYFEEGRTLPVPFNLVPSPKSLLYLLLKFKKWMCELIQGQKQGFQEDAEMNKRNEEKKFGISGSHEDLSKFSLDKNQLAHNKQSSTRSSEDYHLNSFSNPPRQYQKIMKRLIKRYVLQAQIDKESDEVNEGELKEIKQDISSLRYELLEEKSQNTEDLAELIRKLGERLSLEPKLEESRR

[10] = molecular target: Short transient receptor potential channel 6 (Mus musculus) (UniProt Q61143); assay: activation of mouse TRPC6 channel, confirmation, selectivity assay for TRPC4 activator project, cell-based, HEK293, membrane potential dye, duplicate (AID 434950;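 active means membrane potential signal rise above negative control mean plus 3 SD in both duplicates, also active in the earlier TRPC4 screen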;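 on activation: 0% = buffer only wells and 100% = acetylcholine maximal-effect wells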); conditions: HEK293 TRPC6, membrane potential fluorescence, at 10 µM; hits give high values
[11] = molecular target: Short transient receptor potential channel 6 (Mus musculus) (UniProt Q61143); assay: TRPC6 potentiation by TRPC4 potentiator hits, confirmation, selectivity assay for TRPC4 potentiator project, HEK293 cells, membrane potential dye, duplicate (AID 434952;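 active means compound raising the membrane signal above positive-control mean plus 3 SD in both repeats, and a primary screen hit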); conditions: HEK293 TRPC6, membrane potential dye fluorescence, at 10 µM, maximal acetylcholine added after compound; hits give high values
[12] = molecular target: Short transient receptor potential channel 4 (Mus musculus) (UniProt Q9QUQ5); assay: calcium flux activators in TRPC4/5HT1a cells, counter-screen for TRPC4 activator project, cell-based, second counter screen, HEK293 TRPC4/5HT1a, Fluo-4 (AID 434977;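 active means calcium signal rise above buffer-control mean plus 5 SD in both duplicates, and also a hit in the primary screen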;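 on activation: plate controls were assay buffer for no effect and maximal serotonin response for full effect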); conditions: Fluo-4 calcium flux, at 10 µM; hits give high values
[13] = calcium flux inhibitors in TRPC4/5HT1a cells, confirmation, counter-screen for TRPC4 inhibitor project, cell-based, second counter screen, HEK293 TRPC4/5HT1a, Fluo-4 (AID 434978;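 active means primary screen active whose calcium signal fell more than 3 SD beyond the full-serotonin control mean in both duplicate plates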;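 further: serotonin given first at submaximal then at maximal dose after compound preincubation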); conditions: Fluo-4 calcium flux, at 10 µM, serotonin added to trigger calcium flux; hits give high values
[14] = test system: TRPC4 (mouse), co-expressed with 5HT1a in HEK293; assay: calcium flux potentiators in TRPC4/5HT1a cells, confirmation, counter-screen for TRPC4 potentiator project, cell-based, second counter screen, HEK293 TRPC4/5HT1a, Fluo-4 (AID 434979;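 active means signal rise over 3 SD above mean of control wells given weak agonist, in both repeats and first screen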); conditions: Fluo-4 calcium flux, at 10 µM, serotonin added at its EC20 dose; hits give high values
[15] = calcium flux activation in mu-opioid HEK293 cells, confirmation, counter-screen for TRPC4 activator project, cell-based, HEK293 mu-opioid receptor line (AID 449723;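 active means hit in primary screen, with calcium signal over 5 SD above buffer well mean in both duplicates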;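 further: counter screen cells carry the mu-opioid receptor alone and lack TRPC4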); conditions: Fluo-4 calcium fluorescence, at 10 µM; hits give high values
[16] = calcium flux enhancement in mu-opioid HEK293 cells, confirmation, counter-screen for TRPC4 allosteric potentiator project, cell-based, HEK293 mu-opioid receptor line (AID 449724;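 active means calcium signal rise more than 3 SD above the low-dose agonist control mean, in both duplicate plates and the primary screen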); conditions: Fluo-4 calcium flux, at 10 µM, compound added before EC20 DAMGO stimulus; hits give high values

COc1cc(OC)c(OC)cc1CCC(C)NCCC(c1ccccc1)c1ccccc1 (stereo not given)
active: activation [1] 106% | activation [10] 28% | activation [12] 66.8% | activation [15] 11.2%
inactive: outcome [2] | outcome [3] | outcome [4] | outcome [5] | outcome [6] | outcome [7] | outcome [8] | outcome [9] | outcome [11] | outcome [13] | outcome [14] | outcome [16]

CC(=O)c1ccc(S(=O)(=O)NCc2ccc(C(=O)NCC(c3ccccc3)N(C)C)cc2)cc1 (stereo not given)
active: activation [1] 127% | activation [2] 99% | activation [10] 33%
inactive: outcome [3] | outcome [4] | outcome [5] | outcome [6] | outcome [7] | outcome [8] | outcome [9] | outcome [11] | outcome [12] | outcome [13] | outcome [14] | outcome [15] | outcome [16]

COC(=O)c1ccc(N2CCN(C)CC2)c(NC(=O)c2cccs2)c1
inactive: outcome [2] | outcome [3] | outcome [4] | outcome [5] | outcome [6] | outcome [7] | outcome [8] | outcome [9] | outcome [10] | outcome [11] | outcome [13] | outcome [14] | outcome [16]
active: activation [1] 138% | activation [12] 52.7% | activation [15] 15.6%

OCCC1CN(Cc2ccccc2-c2ccco2)CCN1Cc1ccccc1 (stereo not given)
active: activation [10] 63.5% | activation [12] 17.2%
inactive: outcome [1] | outcome [2] | outcome [3] | outcome [4] | outcome [5] | outcome [6] | outcome [7] | outcome [8] | outcome [9] | outcome [11] | outcome [13] | outcome [14] | outcome [15] | outcome [16]

CC1CC(C)CN(CCCNC(=O)Cn2cccc2C(=O)c2ccccc2)C1 (stereo not given)
active: activation [1] 162% | activation [2] 98% | activation [10] 50.5% | activation [12] 62.1%
inactive: outcome [3] | outcome [4] | outcome [5] | outcome [6] | outcome [7] | outcome [8] | outcome [9] | outcome [11] | outcome [13] | outcome [14] | outcome [15] | outcome [16]

O=C(NC1CC1)C1=C[C@H](c2csc3ccccc23)C[C@H](OCc2ccc(CO)cc2)O1
active: activation [10] 35.5%
inactive: outcome [1] | outcome [2] | outcome [3] | outcome [4] | outcome [5] | outcome [6] | outcome [7] | outcome [8] | outcome [9] | outcome [11] | outcome [12] | outcome [13] | outcome [14] | outcome [15] | outcome [16]

O=C(O)c1ccc(-c2ccc(/C=N/Nc3ccc([N+](=O)[O-])cc3)o2)cc1
active: activation [1] 120% | potentiation [4] 11% | activation [10] 442% | activation [12] 111% | activation [15] 106%
inactive: outcome [2] | outcome [3] | outcome [5] | outcome [6] | outcome [7] | outcome [8] | outcome [9] | outcome [11] | outcome [13] | outcome [14] | outcome [16]

CCC(=O)NC(C)C(c1cccs1)N1CCN(c2ccccc2)CC1 (stereo not given)
inactive: outcome [1] | outcome [2] | outcome [3] | outcome [4] | outcome [5] | outcome [6] | outcome [7] | outcome [8] | outcome [9] | outcome [11] | outcome [12] | outcome [13] | outcome [14] | outcome [15] | outcome [16]
active: activation [10] 29%

COc1ccc2c(Cl)c(-c3nnc4n3CCCCC4)sc2c1
inactive: outcome [2] | outcome [3] | outcome [4] | outcome [5] | outcome [6] | outcome [7] | outcome [8] | outcome [9] | outcome [11] | outcome [12] | outcome [13] | outcome [14] | outcome [15] | outcome [16]
active: activation [1] 117% | activation [10] 52%

COc1cccc(CN2CCNC(=O)C2CC(=O)N(C)CCc2ccccn2)c1OC (stereo not given)
active: activation [1] 138% | activation [12] 52.1%
inactive: outcome [2] | outcome [3] | outcome [4] | outcome [5] | outcome [6] | outcome [7] | outcome [8] | outcome [9] | outcome [10] | outcome [11] | outcome [13] | outcome [14] | outcome [15] | outcome [16]

CN(C)C(CNC(=O)c1ccc2nc[nH]c2c1)c1ccccc1 (stereo not given)
active: activation [1] 145%
inactive: outcome [2] | outcome [3] | outcome [4] | outcome [5] | outcome [6] | outcome [7] | outcome [8] | outcome [9] | outcome [10] | outcome [11] | outcome [12] | outcome [13] | outcome [14] | outcome [15] | outcome [16]

Cc1onc(-c2ccccc2Cl)c1C(=O)N1CCN(C/C=C/c2ccccc2)CC1
active: activation [1] 190% | activation [10] 38.5%
inactive: outcome [2] | outcome [3] | outcome [4] | outcome [5] | outcome [6] | outcome [7] | outcome [8] | outcome [9] | outcome [11] | outcome [12] | outcome [13] | outcome [14] | outcome [15] | outcome [16]

CN1CCN(C(=O)c2cccn(Cc3c(Cl)cccc3Cl)c2=O)CC1
inactive: outcome [3] | outcome [4] | outcome [5] | outcome [6] | outcome [7] | outcome [8] | outcome [9] | outcome [10] | outcome [11] | outcome [13] | outcome [14] | outcome [15] | outcome [16]
active: activation [1] 147% | activation [2] 88% | activation [12] 42.6%

CC(=O)c1c(C)nn(CC(=O)NC2CCCN(Cc3ccc(CC(C)C)cc3)C2)c1C (stereo not given)
inactive: outcome [2] | outcome [3] | outcome [4] | outcome [5] | outcome [6] | outcome [7] | outcome [8] | outcome [9] | outcome [11] | outcome [13] | outcome [14] | outcome [15] | outcome [16]
active: activation [1] 122% | activation [10] 34.5% | activation [12] 50.2%

c1ccc(Cn2nnnc2C(c2cccnc2)N2CCN(C3CCCCC3)CC2)cc1 (stereo not given)
active: activation [1] 115% | activation [10] 47.5% | activation [12] 32.6%
inactive: outcome [2] | outcome [3] | outcome [4] | outcome [5] | outcome [6] | outcome [7] | outcome [8] | outcome [9] | outcome [11] | outcome [13] | outcome [14] | outcome [15] | outcome [16]
